Whole data set: some 68,000 sequences, median “fluorescence intensity (a.u.)” near 9,100, cut for the highest 2% near 16,000. The sample as a whole holds a higher share of the highest values than the screen did.
These sequences were tested against OsWRKY34 (Oryza sativa, UniProt Q0JBA9 1-250) (assay: protein-binding microarray (RPBM); PBS, 2% BSA, 51.3 ng/ul salmon testes DNA, 50 uM zinc acetate, 200 nM TF, 25 C, 1 h; high values mean tight binding). Conditions: protein: recombinant; tags: N-terminal polyhistidine and DsRed monomer fusion (pET32a); label: CyDye5-dUTP incorporated in the synthesized complementary strand; 3' TTTTT single-stranded linker to array surface; dsDNA, one strand shown.
How it was run: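 Per-feature fluorescence intensity (arbitrary units), read on an Axon 4000B scanner, is the binding signal. Transcription factors carrying an N-terminal polyhistidine tag and DsRed fusion were expressed in E. coli BL21-CodonPlus and purified on Ni–NTA. A custom Agilent array, made double-stranded by primer extension with Cy5-dUTP and blocked with 2% BSA, was incubated with 200 nM protein in PBS, 2% BSA, salmon testes DNA and 50 µM zinc acetate at 25 °C for 1 h and then washed.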

Chain of OsWRKY34 (Q0JBA9 entry or part of it): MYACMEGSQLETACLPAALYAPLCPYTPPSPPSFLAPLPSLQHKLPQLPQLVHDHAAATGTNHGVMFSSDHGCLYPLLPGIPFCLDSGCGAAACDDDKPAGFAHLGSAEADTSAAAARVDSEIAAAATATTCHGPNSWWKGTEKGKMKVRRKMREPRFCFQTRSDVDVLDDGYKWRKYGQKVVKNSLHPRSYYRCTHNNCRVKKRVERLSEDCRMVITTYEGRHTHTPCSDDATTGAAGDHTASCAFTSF

Sequence	binding signal
GCTGTTCCATGCTCCACAACCCCGGGTCATTGACCCAATCCGGAGTCACCTAGTGCAG	16700 fluorescence intensity (a.u.)
CACCTCACCCTCACCCGCACACGCCGACACCCCGACGCGTCGGAGTCACCTAGTGCAG	9390 fluorescence intensity (a.u.)
TGACATTTAAATTCTGTTTCTCTCTTTGTGTTTTAGTTCCCGGAGTCACCTAGTGCAG	9720 fluorescence intensity (a.u.)
ATGGGAGGTGGGTGGTACCGTGGTGGTGGTCGCAGATCTGCGGAGTCACCTAGTGCAG	27200 fluorescence intensity (a.u.)
GGAGAGGGAGCGGGAGAGGGAGGATTGGAGGATGTGGGGACGGAGTCACCTAGTGCAG	8940 fluorescence intensity (a.u.)
ACGTTAGTTAAAAAGTCAACGGCGTCATCCATTAAAATACCGGAGTCACCTAGTGCAG	8900 fluorescence intensity (a.u.)
GGCGGCGGCGGGGTGGCCTTGGCCGGGTGCCTTGGTGGATCGGAGTCACCTAGTGCAG	10300 fluorescence intensity (a.u.)
GGGGCTAGGGTTTGGGTGGGATCTCAGCCGTCGGATCTGACGGAGTCACCTAGTGCAG	17000 fluorescence intensity (a.u.)
CTTATCTCTCTCGTTTTCCACGCACACGTTTTTCAAACCGCGGAGTCACCTAGTGCAG	8940 fluorescence intensity (a.u.)
GATCGTGGGAGGGAGGATTGGCCGGTTGTACTACAGTTGACGGAGTCACCTAGTGCAG	8660 fluorescence intensity (a.u.)
CATCCGTTTCAAAATGTTTGACACCGTTGACTTTTTAGCACGGAGTCACCTAGTGCAG	26200 fluorescence intensity (a.u.)
CAACAACATCATCATCGCTCACATCCGCATCTCCACACAACGGAGTCACCTAGTGCAG	13500 fluorescence intensity (a.u.)
AATGTTTGACACCGTTGATTTTTTTAGCACATGTTTCACCCGGAGTCACCTAGTGCAG	8960 fluorescence intensity (a.u.)
TGTTCTGGTTCGGATCTGAGCGGGTGTTGGGTGTTTTCAACGGAGTCACCTAGTGCAG	9230 fluorescence intensity (a.u.)
GAGCTTTGCGCTGGGTGGGCTTGCATTTTTGGGTCTACCGCGGAGTCACCTAGTGCAG	21500 fluorescence intensity (a.u.)
TCTCCTAAAGATTCATGTTACGTATCTCTTACTTCAACAGCGGAGTCACCTAGTGCAG	8710 fluorescence intensity (a.u.)
TCTCGAGGTTGTTACATTGTACTTGTCGCTAGCTCGTCATCGGAGTCACCTAGTGCAG	8400 fluorescence intensity (a.u.)
AAGAACACAACACACTTGATATATATACCTCACACACACTCGGAGTCACCTAGTGCAG	8060 fluorescence intensity (a.u.)
GGCCATGCTTGAATCTCTCGCCTGACATTCAGACTTCAGACGGAGTCACCTAGTGCAG	8390 fluorescence intensity (a.u.)
TTGACCACCAAGCTCCTGCTTCTTGCAATCTTGATCGATACGGAGTCACCTAGTGCAG	9170 fluorescence intensity (a.u.)
TTCGGGTTTTTTTTTTGTTTATTTTGTCTTTCGCTTTTCACGGAGTCACCTAGTGCAG	14900 fluorescence intensity (a.u.)
CTCATCTCACCCGTCACTACTGCACTGCGCACCATTGCCGCGGAGTCACCTAGTGCAG	8540 fluorescence intensity (a.u.)

Sequence	binding signal
AATTCAAATTCATACTGTTCAAACAAAGTCATATAGAAAACGGAGTCACCTAGTGCAG	28600 fluorescence intensity (a.u.)
TAATGTATGACGCCGTTGACTTTTTAACTAACGTTTGACCCGGAGTCACCTAGTGCAG	28700 fluorescence intensity (a.u.)
CCGCTGCTGTTTTCTTTTCTTTTGTAAGTGTGTAACGTTACGGAGTCACCTAGTGCAG	9400 fluorescence intensity (a.u.)
CTCGTATAGTTAGCTTGGAGGACTGAGCTTTGTGGGTGGGCGGAGTCACCTAGTGCAG	8880 fluorescence intensity (a.u.)
AATTCCGGCCCAATAGTCACTTGTGTTGGCCACTTCGCCTCGGAGTCACCTAGTGCAG	9010 fluorescence intensity (a.u.)
ATATATATATATATATATATATTTTGTCTTGAGTGGTTTGCGGAGTCACCTAGTGCAG	11700 fluorescence intensity (a.u.)
GGGTTACGGCTGCAAGCTTGTTCTCTCCAGATGGGGAGTTCGGAGTCACCTAGTGCAG	10400 fluorescence intensity (a.u.)
CTGGTCAGTTGGTCTTGTGTTTTGGGCTTTTTCGGCCCGTCGGAGTCACCTAGTGCAG	12200 fluorescence intensity (a.u.)
ACGTTGGATTGGTGGTGGACGGGCGCGATGGGTTGGGGTGCGGAGTCACCTAGTGCAG	9930 fluorescence intensity (a.u.)
TTTTTTCTGTTTGTCCTCCATATATGTCAGCTCTAAAAATCGGAGTCACCTAGTGCAG	9300 fluorescence intensity (a.u.)
GTGGAATCGTTCGTTCTTGACTTCACCTACCAAGATTTGCCGGAGTCACCTAGTGCAG	8640 fluorescence intensity (a.u.)
CAGCAGCAGTGGTGGTGGTGGTTTTGGTAGTGGCTGGGAGCGGAGTCACCTAGTGCAG	9780 fluorescence intensity (a.u.)
AGTTTTTCTAGTCCTTCTTAATGCATGTGTCACCTTCTAACGGAGTCACCTAGTGCAG	10300 fluorescence intensity (a.u.)
ACATCCATCCACTCAACCCATTCTACCGTATTAAGCCAATCGGAGTCACCTAGTGCAG	8192 fluorescence intensity (a.u.)
TGTTCTTGAGTTGCTTATATATGGCCTTCTAGCTCAGCTCCGGAGTCACCTAGTGCAG	8540 fluorescence intensity (a.u.)
TCTCTTTCTCTCGCTTTCTTTTTGCATAGTTTTCTTCATGCGGAGTCACCTAGTGCAG	8700 fluorescence intensity (a.u.)
ACCGGCCCAGAACAGTTGGGCAGCCCACGAAGTCACCAACCGGAGTCACCTAGTGCAG	8540 fluorescence intensity (a.u.)
GCTGTACCAGTACTGACCGGGGTGGGGTGGCGGGAGCGGACGGAGTCACCTAGTGCAG	14600 fluorescence intensity (a.u.)
TCGTTGACTTTTTAACCAACGTTTAACCATTCGTCTTATTCGGAGTCACCTAGTGCAG	18600 fluorescence intensity (a.u.)
ACGCCGTTGACTTTTTTAAACATGTTTAACCGTTCATCTTCGGAGTCACCTAGTGCAG	47400 fluorescence intensity (a.u.)
GTGTGTTTTTCTGCCATTTTTCGCCTTAGGTCTTCGCAATCGGAGTCACCTAGTGCAG	12300 fluorescence intensity (a.u.)
GCATATGGGGATTCTGGGATTTTGGTTTACAGTCTACATTCGGAGTCACCTAGTGCAG	8100 fluorescence intensity (a.u.)

— PMC7819943, “Rice protein-binding microarrays: a tool to detect cis-acting elements near promoter regions in rice”
